An excerpt weighted towards active compounds, which were near 4.3% of everything screened.
Wnt act: Wnt/beta-catenin pathway activators, primary screen, cell-based, plate reader, single point; 300,000 tested, 1.2% active; Wnt/beta-catenin reporter cell assay, activator; activation, % at 9.35 µM; in the data active means activation above about 30%, passing the limit was not always enough; inconclusive means no clear call, values can overlap the other calls;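 further: 0% = neutral control wells and 100% = positive control wells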
HSF1 inhib: HSF1 inhibitors in luciferase reporter cells, primary screen, cell-based, NIH3T3, luminescence; activity change, negative = inhibition, % at 7.5 µM (by protocol); NIH3T3-HGL HSE-luciferase, MG132-induced, luminescence 8 h; active compounds read low; 300,000 tested, 0.77% active;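 active means more than half of replicate wells show activity change below -50%, luminescence cut by over half; inconclusive means some wells, but at most half, below -50%; inactive means no replicate well below -50%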;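 further: luciferase reports HSF-1 transcriptional activity via heat shock element; 0% = median of DMSO wells and -100% = zero luminescence signal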
esBAF inh: Bmi1 luciferase reporter increase in mESCs, primary screen, esBAF inhibitor project, mouse ES cells, Bmi1 luciferase knock-in, single point; 350,000 tested, 2% active; reporter increase, % at 12.5 µM; 24 h; 100% = twice the neutral-well signal; in the data active means activation above about 40%; inconclusive means no clear call, values can overlap the other calls;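 further: 0% = median of the plate's neutral control wells and 100% = double that signal; a rise in the Bmi1 reporter signal indicates esBAF inhibition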
HSF-1 act: HSF-1 activators, primary screen, NIH3T3-HGL cells, MG132 stress, luminescence, single point; NIH3T3-HGL HSF-1 luciferase reporter, 8 h; 100% = twice DMSO control signal; activation, % at 9 µM; 300,000 tested, 1.7% active; AID 504408, 2011;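 active means mean replicate activation of at least 50% with a set share of replicates each reaching 50%; inconclusive means only one of those two conditions met; inactive means mean below 50% and too few replicates reaching it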;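 further: 0% = median of the neutral control wells and 100% = twice that signal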
SMARCA2 act: SMARCA2 (BRM) function activators, primary screen, cell-based, luminescence, high throughput; MG213 cells, MMTV-luciferase reporter, dexamethasone, overnight; activation, % at 9.1 µM; 370,000 tested, 1% active; in the data active means activation above about 7.8%;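 further: 0% = vehicle wells and 100% = reference activator wells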
MITF act: activators of MITF-driven TRPM1 promoter reporter, primary screen, cell-based, SK-MEL-5, luciferase, single point; SK-MEL-5 TRPM1-promoter luciferase, 24 h; % of positive control, neutral wells = 0; activation, % at 12.5 µM; 300,000 tested, 0.75% active; AID 588334, 2011;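 active means mean activation of at least 80% with every replicate also reaching 80%; inconclusive means mean reaches 80% but some replicate falls short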;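 further: 0% = neutral control wells and 100% = parthenolide positive control wells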
Starred values were filed as active, the others as inactive; ? = inconclusive; nt = no result shown.

SMILES | Wnt act | HSF1 inhib | esBAF inh | HSF-1 act | SMARCA2 act | MITF act
Cc1ccccc1S(=O)(=O)Nc1nc2ccccc2nc1N1CCc2ccccc2C1 | nt | 42 | nt | 71* | 0 | -3
CCc1ccc(S(=O)(=O)/N=C2\C=C(Nc3ccc(O)cc3)C(=O)c3ccccc32)cc1 | nt | -95* | -71 | -96 | nt | -99
N/C(=N\OC(=O)c1ccc2c(c1)OCO2)c1ccncc1 | 55* | 29 | 31 | 30 | 1 | 55
COc1ccc(/C(N)=N/OC(=O)c2cccc([N+](=O)[O-])c2)cc1 | nt | 17 | 64* | 34 | 3 | 25
CC(=O)c1ccc(NC(=O)Nc2ccc3c(c2)nc(C)n3C)cc1 | 7 | 15 | nt | 37 | 6 | 85*
COc1ccc2cc(/C=N/NC(=O)CN(c3ccccc3)S(=O)(=O)c3ccccc3)c(Cl)nc2c1 | nt | 2 | nt | 8 | nt | nt
O=C(NCC[C@H]1CC[C@@H](NC(=O)C2CCCCC2)[C@@H](CO)O1)c1cc(Cl)cc(Cl)c1 | nt | nt | 0 | nt | nt | nt
CC(=O)Nc1cccc(C(=O)/C=C/c2ccc(C)cc2)c1 | 13 | -47 | nt | -59 | -5 | -15
N#C/C(=C/c1ccc(N2CCCCCC2)o1)c1ccc(F)cc1 | 0 | 93 | -13 | 114* | nt | -5
C=CCNC(=O)C1CCN(c2nc(C)cc(-c3ccccc3)n2)CC1 | 8 | 6 | 56* | 20 | nt | 34
Cc1nc(Cc2ccccc2)sc1CC#N | 51* | nt | 2 | nt | 1 | -2
O=C(C1CCC1)N1CCc2cc(S(=O)(=O)N3CCCCC3)ccc21 | nt | -1 | 1 | -19 | 3 | 4
Cc1ccc(/C=C2/NC(=O)N(c3ccccc3)C2=O)o1 | nt | 14 | 34 | 28 | 4 | nt
CC1CC(C)(C)N(C(=O)NC2CCCCC2)c2ccccc21 (stereo not given) | nt | 11 | ? | 57* | 2 | 4
COc1cccc(C(=O)O/N=C(\N)c2ccc([N+](=O)[O-])cc2)c1 | nt | 28 | 55* | 59* | -2 | 15
O=C(Nc1ccc(N2CCCCC2)cc1)c1cncc(Br)c1 | 39* | 21 | 9 | 43 | 0 | 128*
Cn1nnc2c[n+](CC(=O)c3ccc4ccccc4c3)cc(Br)c21 | 2 | 41 | nt | 93* | 1 | nt
CCN(CCCNC(=O)C1CCC(=O)N1Cc1ccc(C)cc1)c1cccc(C)c1 (stereo not given) | nt | 59 | -5 | 85* | 1 | -17
CCOC(=O)Nc1nnc(-c2ccccc2OC)s1 | nt | 3 | 11 | 1 | 3 | 15
CCOC(=O)c1ccc(NC(=S)N2CCCC(C)C2)cc1 (stereo not given) | -1 | 26 | 32 | 62* | 2 | 9
Cc1cccc(OCC(=O)OCC(=O)Nc2sccc2C(N)=O)c1 | 2 | nt | 3 | nt | -3 | -5
COCCNC(=O)CCSc1nc(-c2ccc(OC)cc2)cc(C(F)(F)F)n1 | 5 | 2 | -3 | -9 | 0 | nt
Fc1c(F)c(F)c(CSc2nc3ccccc3[nH]2)c(F)c1F | 12 | 33 | 22 | 56* | 2 | 28
C[C@@H]1CN([C@@H](C)CO)C(=O)c2cc(C#CCN(C)C)cnc2O[C@@H]1CN(C)C(=O)c1cnccn1 | nt | nt | -5 | nt | nt | nt
N#Cc1cc2c(nc1SCc1ccccc1)CCCC2=O | 49* | 14 | 9 | 27 | -2 | 3
SMILES | Wnt act | HSF1 inhib | esBAF inh | HSF-1 act | SMARCA2 act | MITF act
CC=Cc1ccc2n(c1=O)C[C@@H]1[C@@H](CO)[C@H](C(=O)NCC3CC3)N(CC3CCOCC3)[C@H]21 (mixture of isomers) | nt | nt | -2 | nt | nt | nt
Cc1ccc2nc(C)/c(=N\O)c(C)nc2c1 | nt | 0 | 55* | -2 | 3 | 24
C=CCOC(=O)C1=C[C@H](C2CCCCC2)C[C@H](OCc2ccc(CO)cc2)O1 | -1 | -3 | -1 | 6 | -1 | -7
N#Cc1ccc(-c2ccc3c(c2)[C@@H]2[C@@H](CCN2C(=O)c2ccc4c(c2)OCO4)[C@@H](CO)N3)cc1 | nt | nt | 0 | nt | nt | nt
Cc1noc(C)c1-c1ccc(C(=O)NCC2CC2)c2occc12 | 8 | nt | -2 | nt | -1 | nt
COc1ccc(S(=O)(=O)Nc2ccc3c(c2)CC(=O)N([C@@H](C)CO)C[C@H](C)[C@@H](CN(C)Cc2ccc(-c4ccccc4)cc2)O3)cc1 | nt | nt | 1 | nt | nt | nt
O=C(C[C@@H]1CC[C@H](NC(=O)CN2CCOCC2)[C@H](CO)O1)NC1CCC1 | nt | nt | 0 | nt | nt | nt
Cc1ccnc(Nc2nc(-c3sc(C)nc3C)cs2)c1 | 1 | 2 | 43* | 30 | -8 | nt
COc1ccccc1N1CCN(C(=O)c2ccc3c(=O)n(Cc4ccco4)c(=S)[nH]c3c2)CC1 | -4 | 49 | -3 | 88* | -2 | nt
CC(C)c1ccc(NC(=O)c2ccc(Br)o2)cc1 | nt | 19 | nt | 47 | 3 | 89*
Cc1noc(C)c1NC(=O)N(C)C[C@@H]1Oc2ncc(C#CC3CC3)cc2C(=O)N([C@@H](C)CO)C[C@@H]1C | -1 | nt | -3 | nt | -3 | nt
COc1ccc(S(=O)(=O)Nc2ccc3c(c2)C(=O)N([C@H](C)CO)C[C@@H](C)[C@H](CN(C)C(=O)C2CCCCC2)OCCCC[C@@H](C)O3)cc1 | nt | nt | 8 | nt | nt | nt
CCc1cc(CNC(=O)c2cc(COc3ccc(C)nc3)on2)on1 | 22 | 16 | 60* | 18 | 2 | 35
Cc1ccc(C(=O)/C=C/c2ccc(-c3ccc(C)cc3)o2)cc1 | -3 | 27 | nt | 56* | 6 | 0
Cc1nc2ccccc2nc(=O)c1NNc1ccccc1 | 25 | 19 | nt | 65* | 4 | 102*
CCCC(=O)Nc1sc2c(c1C#N)CCCC2 | nt | 8 | 53* | 8 | 2 | 70
Cc1cccc(-c2nnc(SCC3CNC(=O)O3)n2-c2ccc(Cl)cc2)c1 (stereo not given) | -3 | -2 | nt | 35 | 0 | 4
CCCCc1cc(O)c(CCCC)c(O)c1 | nt | 127 | -10 | 182* | 2 | 53
S=C(Nc1ccc(Cl)cc1)NC1CC2CCCC(C1)N2C1CCCC1 (stereo not given) | nt | 0 | 1 | 2 | 0 | 7
O=C(c1cccnc1)N1C[C@@H]2[C@H](c3ccccc31)[C@@H](CO)N2C(=O)Nc1ccccc1 | nt | nt | 2 | nt | nt | nt
N#Cc1c(-c2ccc([N+](=O)[O-])cc2)nc2n(c1=O)CCS2 | 0 | 0 | -3 | -12 | -2 | 9
CC(C)(C)OC(=O)NNC(=S)NC1CCCCC1 | 46* | 6 | nt | 15 | -2 | 4
CC(=O)c1ccc(OCc2cc(C(=O)N3CCN(c4ccccc4)CC3C)no2)cc1 (stereo not given) | 28 | 34 | 110* | ? | 2 | 73
O=C(Nc1cccc(Cl)c1)Nc1ccccc1C(=O)O | 2 | 8 | 19 | 5 | 0 | 72
